From PubChem BioAssay
KB-V1 cytotox = kills drug-selected multidrug resistant KB-V1 cells. KB-V1 MDR cells viability, CellTiter-Glo, 72 h. Potency, µM (series often up to 46.1 µM), most hits filed as cytotoxic. 400,000 compounds, 3.4% hits; also: nearly all actives have a fitted effect of over 60% in size
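Potencies derive from concentration-effect curves fitted to normalized luminescence (CellTiter-Glo) of KB-V1 cells treated for 72 h at 37 degrees C in phenol-red-free DMEM containing 10% FBS.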
MCF10A rereplic = DNA re-replication induction in MCF 10a cells; 350,000 compounds, 2.9% hits; MCF 10A DNA re-replication, Hoechst nuclear intensity, 48 h; Potency, µM (highest dose often 46.1 µM), usual class: activators; AID 624296; also: nearly all actives have a fitted effect of over 50% in size
ELG1 repair inh = inhibitors of ELG1-dependent DNA repair in HEK293T cells. HEK293T ELG1-luciferase reporter, luminescence, 16 h; DNA damage induced by 5-fluorouridine. Potency, µM (doses to about 46.1 µM), hits mostly inhibitors. 330,000 compounds, 2.3% hits. AID 504467; also: nearly all actives have a fitted effect of over 55% in size
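Step one: seed 2,000 cells per well. Step two: pin-transfer compound or DMSO alongside 5-fluorouridine. Step three: incubate 16 hr, 37 °C, 5% CO2. Step four: add ONE-Glo, wait 30 min, read luminescence.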
KB-3-1 cytotox = kills parental KB-3-1 adenocarcinoma cells | KB-3-1 viability, CellTiter-Glo ATP luminescence, 72 h | Potency, µM (titrated, usually from 46.1 µM), actives largely listed as cytotoxic | 400,000 compounds, 1.4% hits | AID 1347075; also: nearly all actives have a fitted effect of over 60% in size
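Cells are dispensed, compounds pinned in, plates held at 37 °C for 72 h, then CellTiter-Glo is added and luminescence read after 10 minutes. Cell line: parental KB-3-1 in phenol-red-free DMEM, 10% FBS.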
SW480 rerep = induces DNA re-replication in SW480 colon adenocarcinoma cells | SW480 DNA re-replication, Hoechst DNA content imaging, 48 h | 340,000 compounds, 1.8% hits | Potency, µM (doses to about 46.1 µM), actives largely listed as activators; also: nearly all actives have a fitted effect of over 55% in size
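Readout is total intensity of Hoechst-stained nuclei, excited at 405 nm and collected at 500-530 nm. Compound treatment lasted 48 hr at 37 C in 5% CO2 before staining.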
Numbers stand for hits; ! = a repeat was not active; [ ] = dose if it differs, or a comment. Sampled rows, rich in hits. Any-hit rate of the full collection: about 8.1%. Calls follow the shape of the dose curve; as a rule, active = well fitted curve in the direction sought with a large enough effect; inconclusive = small, poorly fitted or top-dose-only effect, or another doubt; inactive = no such curve, though single readings can be large; an effect the other way counts as inactive or inconclusive.

O=C1/C(=C/c2cccs2)N=C(c2cccs2)N1Nc1ccccc1 was read as KB-V1 cytotox inactive, MCF10A rereplic inactive, ELG1 repair inh inconclusive, KB-3-1 cytotox inconclusive and SW480 rerep inactive[9.22 µM].
For CC(=O)NC(C)c1cc(Cl)c2cccnc2c1O (stereo not drawn) the results were KB-V1 cytotox inactive, MCF10A rereplic 3.26µM, ELG1 repair inh inconclusive, KB-3-1 cytotox inactive and SW480 rerep inconclusive.
O=C(COC(=O)c1n[nH]c(=O)c2ccccc12)NC1CCCCC1 was read as KB-V1 cytotox inactive, MCF10A rereplic inactive, ELG1 repair inh inactive, KB-3-1 cytotox inactive and SW480 rerep inactive.
For Nc1c2ccccc2nc2ccccc12 the results were KB-V1 cytotox 2.1µM!, MCF10A rereplic 18µM!, ELG1 repair inh inconclusive, KB-3-1 cytotox 5.2µM and SW480 rerep 23µM.
O=C(CN1CCN(c2ccccc2)CC1)Nc1ccc(Oc2ccccc2)cc1 was read as KB-V1 cytotox 23µM, MCF10A rereplic inactive, ELG1 repair inh inactive, KB-3-1 cytotox inactive and SW480 rerep inactive.
O=c1cc(Nc2ccc3c(c2)OCCO3)[nH]c(=O)n1C1CCCCC1 was read as KB-V1 cytotox inactive, MCF10A rereplic inconclusive, ELG1 repair inh inconclusive, KB-3-1 cytotox inconclusive and SW480 rerep 12µM.
NC(=O)c1cc(Sc2ccccc2)nc2ccccc12 was read as KB-V1 cytotox inactive, MCF10A rereplic inactive, KB-3-1 cytotox inactive and SW480 rerep inconclusive.
Screening COc1ccccc1N1CCN(C(=O)C2c3ccccc3Oc3ccccc32)CC1 returned KB-V1 cytotox 2.59µM, MCF10A rereplic 1.84µM, ELG1 repair inh inconclusive, KB-3-1 cytotox 1.84µM and SW480 rerep 5.8µM.
`Cc1ccc2nc(NC(=O)c3ccc(S(=O)(=O)N4CCCc5ccccc54)cc3)sc2c1` gave KB-V1 cytotox inactive, MCF10A rereplic 16.4µM, ELG1 repair inh inconclusive, KB-3-1 cytotox inactive and SW480 rerep inconclusive.
`O=C(CSc1ccccc1)Nc1nc2ccccc2[nH]1` gave KB-V1 cytotox inconclusive, MCF10A rereplic inconclusive, ELG1 repair inh inconclusive, KB-3-1 cytotox 15µM and SW480 rerep inconclusive.
O=C(Nc1cccc2c1C(=O)NC2=O)c1ccccc1[N+](=O)[O-] was read as KB-V1 cytotox inactive, MCF10A rereplic inactive, ELG1 repair inh inactive, KB-3-1 cytotox inactive and SW480 rerep 21µM.
COc1ccccc1CNc1nc(NC(C)C)nc2ccsc12 was read as KB-V1 cytotox 10µM and KB-3-1 cytotox inconclusive.
Screening O=C(O)C1CCCN(S(=O)(=O)c2ccccc2[N+](=O)[O-])C1 (stereo not drawn) returned KB-V1 cytotox inconclusive, MCF10A rereplic inactive, ELG1 repair inh inactive, KB-3-1 cytotox inactive and SW480 rerep inactive.
Screening Cc1ccc(S(=O)(=O)CC(=O)Nc2ccc(S(=O)(=O)Nc3onc(C)c3C)cc2)cc1 returned KB-V1 cytotox inactive, MCF10A rereplic inactive, ELG1 repair inh inactive, KB-3-1 cytotox inactive and SW480 rerep 10µM.
`Cc1ccc(C)c2c1cc(C)c1nnc(SCC(=O)NCc3ccc4c(c3)OCO4)n12` gave KB-V1 cytotox inactive, MCF10A rereplic inactive, ELG1 repair inh inactive, KB-3-1 cytotox inactive and SW480 rerep inactive.
For O=S(=O)(N/N=C1/CC(c2ccccc2)Oc2ccccc21)c1ccc(Br)cc1 (stereo not drawn) the results were KB-V1 cytotox 23µM, MCF10A rereplic 10µM, ELG1 repair inh inactive, KB-3-1 cytotox 18µM and SW480 rerep inconclusive.
CCN(C(=O)Cn1nc(C)c([N+](=O)[O-])c1C)C1CCS(=O)(=O)C1 (stereo not drawn) was read as KB-V1 cytotox inactive, MCF10A rereplic inactive, ELG1 repair inh inactive, KB-3-1 cytotox inactive and SW480 rerep inactive.
Screening Cc1cc(NC(=O)c2ccc(OCC3CCCO3)cc2)ccc1Br (stereo not drawn) returned KB-V1 cytotox inconclusive and KB-3-1 cytotox inactive.
Screening NC(=O)c1cc2ccncc2c2ccccc12 returned KB-V1 cytotox inactive, MCF10A rereplic inconclusive, ELG1 repair inh 1.3µM, KB-3-1 cytotox inactive and SW480 rerep inactive.
CCNC(=S)NC1CC2CCCC(C1)N2CCc1ccccc1 (stereo not drawn) was read as KB-V1 cytotox inactive, MCF10A rereplic 0.73µM, ELG1 repair inh inconclusive, KB-3-1 cytotox inactive and SW480 rerep inconclusive.
`CC[n+]1c(/C=C(\C)SC)sc2ccccc21` gave KB-V1 cytotox inactive, MCF10A rereplic inactive, ELG1 repair inh inactive, KB-3-1 cytotox inactive and SW480 rerep inactive.
For CCc1ccc(C2=NN(c3ccc(S(N)(=O)=O)cc3)C(c3ccc(F)cc3)C2)cc1 (stereo not drawn) the results were KB-V1 cytotox inconclusive, MCF10A rereplic inconclusive, ELG1 repair inh inactive, KB-3-1 cytotox inconclusive and SW480 rerep 9.2µM.
Screening COc1ccccc1C1C=C(c2ccccc2)Nc2nnnn21 (stereo not drawn) returned KB-V1 cytotox 8.2µM, MCF10A rereplic 7.3µM, ELG1 repair inh inactive, KB-3-1 cytotox 13µM and SW480 rerep inconclusive.
`COc1ccc2nc(SCCOC(=O)Nc3ccc(Cl)cc3)nc(C)c2c1` gave KB-V1 cytotox 15µM, MCF10A rereplic inconclusive, ELG1 repair inh inconclusive, KB-3-1 cytotox inconclusive and SW480 rerep inactive.
`CC(C)n1cnc2c(Nc3cccc(Cl)c3)nc(NCCCO)nc21` gave KB-V1 cytotox inactive, MCF10A rereplic inactive, ELG1 repair inh inconclusive, KB-3-1 cytotox inactive and SW480 rerep inconclusive.
CC(=O)Nc1ccc(NC(=O)CN(C)S(=O)(=O)c2ccc3c(c2)CCC(=O)N3)cc1 was read as KB-V1 cytotox inactive, MCF10A rereplic inactive, ELG1 repair inh inactive, KB-3-1 cytotox inactive and SW480 rerep inactive.
For c1ccc(CC2CCN(c3nc4ccccc4n4nnnc34)CC2)cc1 the results were KB-V1 cytotox inactive, MCF10A rereplic inconclusive, ELG1 repair inh inactive, KB-3-1 cytotox inactive and SW480 rerep inactive.
O=C(O)CCn1c2c(c3ccccc31)CCCC2 was read as KB-V1 cytotox inactive, MCF10A rereplic inactive, ELG1 repair inh inactive, KB-3-1 cytotox inactive and SW480 rerep inactive.
Screening CC1=Nc2ccccc2/C1=C/c1sc(=N)n(-c2nccs2)c1O returned KB-V1 cytotox inactive, MCF10A rereplic inconclusive, ELG1 repair inh inconclusive, KB-3-1 cytotox 7.3µM and SW480 rerep inactive[9.22 µM].
`Cc1ccc2nc(SCC(=O)Nc3ccc(C)c([N+](=O)[O-])c3)[nH]c2c1` gave KB-V1 cytotox inactive, MCF10A rereplic inactive, ELG1 repair inh inactive, KB-3-1 cytotox inactive and SW480 rerep inactive.
For Nc1nc(CCl)nc(Nc2ccc3ccccc3c2)n1 the results were KB-V1 cytotox 23µM, MCF10A rereplic inconclusive, ELG1 repair inh inactive, KB-3-1 cytotox inconclusive and SW480 rerep inactive.
For CC(=O)N1CCCc2cc(S(=O)(=O)N3CCC(C(=O)N(C)C4CCCCC4)CC3)ccc21 the results were KB-V1 cytotox inactive and KB-3-1 cytotox inactive.
`Cc1occc1C(=O)N1CCCC(Nc2ccc(F)cc2)C1` (stereo not drawn) gave KB-V1 cytotox inactive, MCF10A rereplic inactive, ELG1 repair inh inactive, KB-3-1 cytotox inactive and SW480 rerep inactive.
CCCN1C(=O)c2ccccc2NC1c1ccc(C)cc1 (stereo not drawn) was read as KB-V1 cytotox inconclusive, MCF10A rereplic inactive, ELG1 repair inh inactive, KB-3-1 cytotox inactive and SW480 rerep inactive.
